For 24 compounds, normalised cell viability results are on record in the supplement of paper PMC8285479.

In this assay the test system is NCI-H1944. Nature of the assay: normalised cell viability (NPI; 0 = phenylarsine oxide control, 1 = DMSO control) (fraction of DMSO control); NCI-H1944 is a non-small cell lung cancer line; higher = more viable cells (less compound toxicity). The settings on record: 6 days.
The mark [1] stands for this setting: glucocorticoid arm: hydrocortisone 2.75 uM co-treatment, compound 1 µM.
Where [2] appears, read: glucocorticoid arm: hydrocortisone 2.75 uM co-treatment, compound 5 µM.
Setting [3] is: glucocorticoid arm: hydrocortisone 2.75 uM pre-treated 2 days and continued, compound 1 µM.
Where [4] appears, read: glucocorticoid arm: hydrocortisone 2.75 uM pre-treated 2 days and continued, compound 5 µM.
[5] abbreviates: glucocorticoid arm: vehicle, compound 1 µM.
Where [6] appears, read: glucocorticoid arm: vehicle, compound 5 µM.

Each structure is given as a SMILES string. Counter-ions that a name gives are not always drawn. ± gives the standard deviation of the averaged measurements. Whole data set: some 1,900 compounds, median “normalised cell viability (NPI; 0 = phenylarsine oxide control, 1 = DMSO control)” near 1, cut for the lowest 2% near 0.039. Shown is part of a subset that was picked to be rich in the lowest values.
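Note: CTB read-out in 384-well plates, triplicate wells, NPI normalised per plate against 1 µM phenylarsine oxide (0) and 0.1% DMSO (1) controls.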

Consider `CN[C@@H]1C[C@H]2O[C@@](C)([C@@H]1OC)n1c3ccccc3c3c4c(c5c6ccccc6n2c5c31)C(=O)NC4` [Staurosporine], for which the normalised cell viability by setting is: under setting [1], 0.0825 ± 0.0098; under setting [2], 0.0186 ± 0.003; under setting [3], 0.246 ± 0.01; under setting [4], 0.0923 ± 0.017; under setting [5], 0.0216 ± 0.0022; under setting [6], 0.00445 ± 0.0013.
Turning to `C[C@@H](N)Cc1cnc[nH]1` [Histamine, R(-)-alpha-methyl-, dihydrochloride], the normalised cell viability under setting [1] was determined as 0.997 ± 0.0027; the normalised cell viability under setting [2] came out at 0.997 ± 0.011; the normalised cell viability under setting [3] is 1; the normalised cell viability under setting [4] amounted to 0.994 ± 0.014; the normalised cell viability under setting [5] amounted to 0.9917 ± 0.0045; the normalised cell viability under setting [6] is 0.9963 ± 0.0032.
Regarding `NC(CP(=O)(O)O)C(=O)O` (racemic) [(±)-2-Amino-3-phosphonopropionic acid], the normalised cell viability reads like this: under setting [1], 0.993 ± 0.0066; under setting [2], 0.9903 ± 0.0093; under setting [3], 1.005 ± 0.0087; under setting [4], 1 ± 0.013; under setting [5], 0.9877 ± 0.0049; under setting [6], 0.998 ± 0.013.
For `CCc1c(C(=O)OC)ncc2[nH]c3cc(OC)c(OC)cc3c12` [Methyl 6,7-dimethoxy-4-ethyl-beta-carboline-3-carboxylate], the normalised cell viability turned out to be 1.01 ± 0.016 under setting [1]; 1.023 ± 0.0058 under setting [2]; 1.01 ± 0.01 under setting [3]; 1.03 ± 0.01 under setting [4]; 0.9997 ± 0.0091 under setting [5]; 1.003 ± 0.0058 under setting [6].
`COc1cc(CC(C)N)c(OC)cc1I` (racemic) [(±)-DOI hydrochloride]: the normalised cell viability stood at 1.01 ± 0.01 under setting [1]; 0.983 ± 0.023 under setting [2]; 0.998 ± 0.013 under setting [3]; 1.02 ± 0.01 under setting [4]; 0.998 ± 0.0035 under setting [5]; 0.994 ± 0.004 under setting [6].
For `Oc1ncc(N(CCCl)CCCl)c(O)n1` [Uracil mustard], the normalised cell viability came out at 0.972 ± 0.007 under setting [1]; 1.06 ± 0.011 under setting [2]; 1.043 ± 0.0058 under setting [3]; 1.033 ± 0.0058 under setting [4]; 0.244 ± 0.021 under setting [5]; 1.01 ± 0.011 under setting [6].
As to `C[C@@]12C(=O)OC(=O)[C@]1(C)[C@H]1CC[C@@H]2O1` [Cantharidin], the normalised cell viability by setting is: under setting [1], 0.9967 ± 0.0035; under setting [2], 0.00641 ± 0.0033; under setting [3], 1.05 ± 0.021; under setting [4], 0.12 ± 0.057; under setting [5], 0.9873 ± 0.0032; under setting [6], 0.00459 ± 0.0027.
Take `CN(N=O)c1ccc(O)c(O)c1` [Me-3,4-dephostatin]: the normalised cell viability runs as follows: under setting [1], 1.017 ± 0.0058; under setting [2], 1.01 ± 0.017; under setting [3], 1.007 ± 0.0058; under setting [4], 1.05 ± 0.086; under setting [5], 1.01 ± 0.011; under setting [6], 1.02 ± 0.01.
For the compound `CCCN1CCC[C@@H](c2cccc(C#N)c2)C1` [S(-)-DS 121 hydrochloride], the normalised cell viability amounted to 1.017 ± 0.0058 under setting [1]; 0.972 ± 0.034 under setting [2]; 1.01 ± 0.01 under setting [3]; 0.985 ± 0.033 under setting [4]; 1.02 under setting [5]; 1.04 ± 0.047 under setting [6].
In the case of `NCc1cc(O)no1` [Muscimol hydrobromide], the normalised cell viability reads like this: under setting [1], 1.006 ± 0.0069; under setting [2], 0.993 ± 0.015; under setting [3], 1.01 ± 0.013; under setting [4], 0.992 ± 0.031; under setting [5], 1.01; under setting [6], 1.003 ± 0.0061.
Turning to `CCCN1CCC[C@@H]2Cc3n[nH]cc3C[C@H]21` (racemic) [(±)-Quinpirole dihydrochloride], the normalised cell viability under setting [1] worked out at 1.013 ± 0.0058; the normalised cell viability under setting [2] worked out at 1.01 ± 0.036; the normalised cell viability under setting [3] was 0.893 ± 0.19; the normalised cell viability under setting [4] was 1.03 ± 0.01; the normalised cell viability under setting [5] was determined as 1.013 ± 0.0058; the normalised cell viability under setting [6] stood at 1.01 ± 0.011.
`CCCN1CCC[C@@H]2Cc3n[nH]cc3C[C@H]21` [(-)-Quinpirole hydrochloride]: the normalised cell viability reads like this: under setting [1], 0.982 ± 0.006; under setting [2], 0.992 ± 0.018; under setting [3], 0.867 ± 0.22; under setting [4], 1.01 ± 0.016; under setting [5], 0.985 ± 0.0087; under setting [6], 0.9927 ± 0.0045.
With `CCN(CCCl)CCOC(C)=O` [Acetylethylcholine mustard hydrochloride], the normalised cell viability runs as follows: under setting [1], 1.01 ± 0.015; under setting [2], 1.02 ± 0.034; under setting [3], 1.01 ± 0.013; under setting [4], 1.11 ± 0.061; under setting [5], 0.995 ± 0.0046; under setting [6], 1.01 ± 0.015.
With `N.N.[Cl][Pt][Cl]` [Cisplatin], the normalised cell viability under setting [3] came to 1.01.
With `Cn1c(CCCC(=O)O)nc2cc(N(CCCl)CCCl)ccc21` [bendamustine hydrochloride], the normalised cell viability is, setting by setting: under setting [1], 1.02 ± 0.011; under setting [2], 0.348 ± 0.02; under setting [3], 1.007 ± 0.0058; under setting [4], 0.7867 ± 0.0031; under setting [5], 0.9937 ± 0.006; under setting [6], 0.0218 ± 0.0032.
On to `O=[N+]([O-])c1ccc(O[C@@H]2O[C@H](CO)[C@@H](O)[C@H](O)[C@H]2F)c([N+](=O)[O-])c1` [2,4-Dinitrophenyl 2-fluoro-2-deoxy-beta-D-glucopyranoside], for which the normalised cell viability under setting [1] is 0.9917 ± 0.004; the normalised cell viability under setting [2] amounted to 0.989 ± 0.02; the normalised cell viability under setting [3] is 0.991 ± 0.023; the normalised cell viability under setting [4] came out at 0.974 ± 0.03; the normalised cell viability under setting [5] turned out to be 0.9807 ± 0.0021; the normalised cell viability under setting [6] was 0.9817 ± 0.0064.
Consider `Cc1o[nH]c(=O)c1CC(N)C(=O)O` (racemic) [(±)-AMPA hydrobromide], for which the normalised cell viability runs as follows: under setting [1], 0.995 ± 0.016; under setting [2], 0.983 ± 0.016; under setting [3], 0.999 ± 0.0095; under setting [4], 0.994 ± 0.025; under setting [5], 0.982 ± 0.0027; under setting [6], 0.98 ± 0.007.
On to `CC(N)c1cccc(Cl)c1Cl` (racemic) [(±)-2,3-Dichloro-alpha-methylbenzylamine hydrochloride], for which the normalised cell viability is, setting by setting: under setting [1], 1.006 ± 0.0075; under setting [2], 1.02 ± 0.011; under setting [3], 1.003 ± 0.0064; under setting [4], 1.013 ± 0.0058; under setting [5], 0.9993 ± 0.0097; under setting [6], 1.001 ± 0.0081.
As for `CCCCN1[C@@H]2CC[C@H]1CC(OC(c1ccc(F)cc1)c1ccc(F)cc1)C2` (some centres undefined) [JHW 007 hydrochloride], the normalised cell viability is, setting by setting: under setting [1], 0.969 ± 0.017; under setting [2], 0.629 ± 0.055; under setting [3], 0.987 ± 0.011; under setting [4], 0.969 ± 0.011; under setting [5], 0.993 ± 0.003; under setting [6], 0.228 ± 0.12.
In the case of `CC(N)C(O)c1ccc(O)c(O)c1` (single isomer, unassigned; (-)) [(-)-alpha-Methylnorepinephrine], the normalised cell viability reads like this: under setting [1], 1.01 ± 0.012; under setting [2], 0.971 ± 0.044; under setting [3], 0.995 ± 0.013; under setting [4], 0.958 ± 0.034; under setting [5], 0.9967 ± 0.0058; under setting [6], 0.9977 ± 0.0032.
Consider `C/C=C(/C)C(=O)O[C@H]1C(C)=C2[C@H]([C@@H]1OC(=O)CCCCCCC)[C@@](C)(OC(C)=O)C[C@H](OC(=O)CCC)[C@@]1(O)[C@H]2OC(=O)[C@@]1(C)O` [Thapsigargin], for which the normalised cell viability by setting is: under setting [1], 0.0778 ± 0.015; under setting [2], 0.0411 ± 0.016; under setting [3], 0.215 ± 0.062; under setting [4], 0.101 ± 0.029; under setting [5], 0.0393 ± 0.014; under setting [6], 0.00585 ± 0.0031.
With `Clc1ccc(N2CC3CCC(C2)N3)nn1`, the normalised cell viability reads like this: under setting [1], 1.003 ± 0.0064; under setting [2], 0.979 ± 0.012; under setting [3], 0.9903 ± 0.0074; under setting [4], 0.9827 ± 0.004; under setting [5], 0.9863 ± 0.0075; under setting [6], 0.9843 ± 0.0086.
In the case of `C[C@@H]1O[C@@H](O[C@H]2C[C@@H](O)[C@]3(CO)[C@H]4[C@H](O)C[C@]5(C)[C@@H](C6=CC(=O)OC6)CC[C@]5(O)[C@@H]4CC[C@]3(O)C2)[C@H](O)[C@H](O)[C@H]1O` [Ouabain], the normalised cell viability by setting is: under setting [1], 0.00947 ± 0.006; under setting [2], 0.00628 ± 0.0019; under setting [3], 0.0931 ± 0.013; under setting [4], 0.07 ± 0.028; under setting [5], 0.00711 ± 0.0021; under setting [6], 0.00424 ± 0.002.
Take `C[C@@H]1O[C@@H](O[C@H]2C[C@@H](O)[C@]3(CO)[C@H]4[C@H](O)C[C@]5(C)[C@@H]([C@@H]6COC(=O)C6)CC[C@]5(O)[C@@H]4CC[C@]3(O)C2)[C@H](O)[C@H](O)[C@H]1O` [Dihydroouabain]: the normalised cell viability turned out to be 1.027 ± 0.0058 under setting [1]; 0.0138 ± 0.013 under setting [2]; 1.01 ± 0.015 under setting [3]; 0.143 ± 0.081 under setting [4]; 0.98 ± 0.017 under setting [5]; 0.00677 ± 0.002 under setting [6].
